ST2 IL33 inh = inhibitors of human ST2 (IL1RL1) binding to IL-33, primary screen, biochemical, AlphaLISA; Interleukin-1 receptor-like 1 (Homo sapiens), Q01638; AlphaLISA ST2-Fc/biotin-IL-33 interaction, 1 h; inhibition, % for hits at 17 µM; 78,000 compounds, 2.3% hits; AID 1259354, 2018; in the data active = inhibition above about 30%
Target sequence (Q01638 whole entry, looked up): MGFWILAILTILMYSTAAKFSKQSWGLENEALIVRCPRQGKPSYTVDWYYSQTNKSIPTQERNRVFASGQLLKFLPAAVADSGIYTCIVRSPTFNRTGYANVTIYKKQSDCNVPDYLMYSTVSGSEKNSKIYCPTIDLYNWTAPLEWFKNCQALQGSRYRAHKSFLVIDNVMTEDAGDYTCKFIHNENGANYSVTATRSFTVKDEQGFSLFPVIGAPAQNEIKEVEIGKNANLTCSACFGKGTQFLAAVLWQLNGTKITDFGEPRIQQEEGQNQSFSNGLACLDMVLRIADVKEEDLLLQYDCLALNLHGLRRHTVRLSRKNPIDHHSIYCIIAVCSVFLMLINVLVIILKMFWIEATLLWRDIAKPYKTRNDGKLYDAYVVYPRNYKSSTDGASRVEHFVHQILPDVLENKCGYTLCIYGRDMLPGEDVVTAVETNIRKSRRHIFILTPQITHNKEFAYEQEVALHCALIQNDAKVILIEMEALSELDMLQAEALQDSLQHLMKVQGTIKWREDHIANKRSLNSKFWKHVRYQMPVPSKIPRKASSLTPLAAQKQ
Starred values were filed as active, the others as inactive; i = inactive; ! = not active in a repeat. This excerpt belongs to a sample that is enriched for hits.

SMILES	ST2 IL33 inh
COc1ccccc1/C=C1/SC(N2CCN(C)CC2)=NC1=O	i
CCOc1cc2c(cc1OCC)C(c1ccc(OC)c(OC)c1)OC(=O)C2 (configuration not stated)	i
Oc1ccc(-c2ncccc2O)cc1	i
CCOc1ccc(C2CC(=O)N3CN(c4ccc(C)cc4)CSC3=C2C#N)cc1OC (configuration not stated)	i
COc1ccc(-c2ccc(/C=C3\C(=O)N(c4cccc(Cl)c4)N=C3C)o2)cc1[N+](=O)[O-]	49%*
COc1ccc(NC(=O)c2cccc([N+](=O)[O-])c2)cc1Cl	i
Cc1c(Cl)cccc1NC(=O)CN1CCN(C(=O)c2ccco2)CC1	i
Cc1ccc(NC(=O)CC2SC(=Nc3ccccc3)NC2=O)c(C)c1 (configuration not stated)	i
CCN(Cc1noc(C2CCC2)n1)C(=O)c1scc2c1OCCO2	i
CCN(CC)c1ccc(NC(=O)c2cnccn2)cc1	56%*
Cc1ccccc1NCN1C(=O)c2cccc([N+](=O)[O-])c2C1=O	i
COc1cccc2c1NC(C)(C)C=C2C	46%*
COc1ccc(C2=C/C(=C/c3ccc4c(c3)OCO4)C(=O)O2)c(OC)c1	i
Cc1ccc(F)cc1CC(=O)N(C)Cc1ccncc1C	i
O=C(Nc1sc2c(c1C(=O)NCc1ccco1)CCCC2)c1ccccc1[N+](=O)[O-]	30%*
Clc1nc(N2CCCCCC2)nc(N2CCCCCC2)n1	i
Nc1nc2ccc(Oc3ccc4nc(N)sc4c3)cc2s1	i
COc1ccc(C(=O)Nc2ccc(C(=O)NCc3ccccc3)cc2)cc1OC	i
CC(c1ccccc1)N1CC(O)C1 (configuration not stated)	i
O=S(=O)(c1cccc2nsnc12)N1CCN(c2cccc(Cl)c2)CC1	i
C=CCOc1ccc(Cl)cc1/C=C(\C#N)c1nc2ccccc2[nH]1	i
CC1=C(n2nnc3ccccc32)C(c2ccccc2)C(C#N)=C(N)O1 (configuration not stated)	i
CCOc1ccc(-n2c(=O)[nH]cc(C(=O)Nc3ccc4c(c3)OCO4)c2=O)cc1	i
CC1(C)CC(=O)C2=C(C1)Nc1cc(C(=O)c3ccccc3)ccc1NC2c1ccco1 (configuration not stated)	i
CCC(=O)N1CCc2cc(Br)cc(S(=O)(=O)Nc3ccc4c(c3)OCCO4)c21	i
SMILES	ST2 IL33 inh
O=S(=O)(Cc1noc([C@@H]2C[C@@H](O)CN2CC2CC2)n1)c1ccc(F)cc1	i
COc1ccc(Oc2ccc(N)cc2)cc1	39%*
O=c1oc2cc(O)ccc2cc1-c1nc(-c2ccc3ccccc3c2)cs1	i
CCCc1nc2ccccc2n1CC(O)COc1ccc(C(=O)O)cc1 (configuration not stated)	i
Cc1nc2c(C(=O)NC3CCCC(C)C3C)cnn2c(C)c1Cc1ccccc1 (configuration not stated)	i
Cc1ccc(C)c(OCC(=O)Nc2cccc(C)n2)c1	i
CCSc1nnc(-c2cccnc2)n1Cc1ccccc1	i
Nc1ccc2c(c1)OC1(CCCCC1)O2	37%*
Cc1ccc(-n2ncc3c(NC(C)C)ncnc32)c(C)c1	i
O=C(NCCc1ccccc1)c1ccc2nc3sc4c(c3c(=O)n2c1)CCCC4	i
COc1ccccc1N/C=C(\C#N)c1nc(-c2ccc3c(c2)OCO3)cs1	41%*
O=C1[C@@H]2[C@H](C(=O)N1c1cc(Cl)ccn1)[C@H]1C=C[C@@H]2C12CC2	i
CCNc1ccccc1-c1nc2ccccc2[nH]c1=O	i
COc1ccc(C2C(C(=O)OC3CCCCC3)=C(C)Nc3nnnn32)cc1 (configuration not stated)	i
Cc1nn(-c2ccccc2)c2c1C(c1ccncc1)C(C#N)=C(N)O2 (configuration not stated)	38%*
O=C(c1cccnc1-c1ccc2c(c1)OCCO2)N1CCCC1	i
COCCNc1nc2c(c(=O)n(C)c(=O)n2C)n1Cc1cccc(Br)c1	i
COc1ccc(Cn2c(C)nc([N+](=O)[O-])c2SCCC#N)cc1[N+](=O)[O-]	i
O=[N+]([O-])c1cc(Nc2ccccc2)c(C=Nc2ccccc2)c([N+](=O)[O-])c1	66%*
CCCCN(CC)Cc1c(C)[nH]c2ccccc2c1=O	i
COc1ccc(C(=O)N2CC[C@@H](CC(=O)O)[C@@H](CCN3CCN(c4cccc(C(F)(F)F)c4)CC3)C2)cc1	i
Oc1c(C=NCc2ccc(F)cc2)[nH]c2ccc(Br)c(Cl)c12	39%*
CCN1CCN(CC(=O)N2CCCc3c2c(=O)oc2ccc(OCc4ccccc4)cc32)CC1	30%*
CC(=O)Oc1ccc([C@H]2C(C#N)=C(N)OC3=C2C(=O)CC(C)(C)C3)cc1	i
CCOc1ccc(C(O)=Cc2nc3ccccc3oc2=O)cc1	i
SMILES	ST2 IL33 inh
CC(=O)c1ccc(N=Cc2ccc(C=Nc3ccc(C(C)=O)cc3)cc2)cc1	i
CCSc1nc2c(c(=O)[nH]1)C(c1cc(OC)c(OC)c(OC)c1)C1=C(CC(C)(C)CC1=O)N2 (configuration not stated)	i
CCN(CC)c1ccc2cc(-c3nc4ccccc4s3)c(=O)oc2c1	i
Cc1ccc(NS(=O)(=O)c2ccc3[nH]c(=O)sc3c2)cc1F	i
CC(=O)C1=C(c2ccccc2)C(=O)c2ccccc2C1=O	48%*
COc1ccc(C(=O)N2CCN=C2SCc2cccnc2)cc1	i
OC1CCN([C@@H]2CCN(c3nc(-c4ccccc4)no3)C[C@H]2O)CC1	i
O=C1S/C(=C/c2ccccc2)C(=O)N1CNc1cccc(F)c1	i
Cc1ccc(-c2nnc([C@H]3CCN(Cc4cn(C)c5ccccc45)C3)o2)cc1	i
CC(=O)Nc1ccc(/C=C/c2ccccc2)cn1	i
Cc1ccoc1C(=O)NCc1cccnc1N(C)Cc1ccccc1	i
O=C(Nc1ccc(N2CCC(NCCc3cccc(Cl)c3)CC2)cc1)C1CCCC1	i
c1ccc2oc(CN3Cc4[nH]cnc4C[C@H]3c3nc(-c4ccc5c(c4)OCO5)no3)cc2c1	61%*
O=C(CNC(=O)c1cccs1)NCCC1=CCCCC1	i
N#C/C(=C\Nc1cccc(C(F)(F)F)c1)c1nc(-c2cc3ccccc3oc2=O)cs1	i
Cc1cccc(C(=O)Nc2cccc([N+](=O)[O-])c2C)c1	i
O=C(/C=C(/c1ccccc1)N1CCOCC1)c1ccc([N+](=O)[O-])cc1	39%*
Cc1ccc(N2C(=O)CC(N3CCC(O)(c4ccc(Cl)cc4)CC3)C2=O)cc1 (configuration not stated)	i
COc1cc([N+](=O)[O-])cc(C=Nc2ccc3oc(-c4ccccc4C)nc3c2)c1O	i
Cc1cc(Nc2ccc(N(C)C)cc2)c2cc(Cl)ccc2n1	39%*
O=C(O)CN1CCOC(CCc2ccccc2)C1 (configuration not stated)	i
CC1CCC(NC(=O)C2CCCN(S(=O)(=O)c3cnc[nH]3)C2)CC1 (configuration not stated)	i
CCN1C(=O)C2(C(C#N)=C(N)Oc3n[nH]c(-c4ccccc4)c32)c2ccccc21 (configuration not stated)	i
Cc1nc2c(ccc3nc(NC(=O)c4cccc(Br)c4)sc32)s1	i
O=[N+]([O-])c1ccccc1CN1CCN(c2ccccn2)CC1	i
CC(=O)N1CCC(N2C[C@H](O)C[C@H]2c2nc(-c3ccc4c(c3)OCO4)no2)CC1	42%*
O=C1NC(=Nc2ccccc2Cl)SC1(CO)CO	i
